Records with an inconclusive call do not appear. A number with no mark means an inactive call. Activity calls are given as the source filed them. Calls follow the shape of the dose curve; as a rule, active = well fitted activation curve with a large enough effect; inconclusive = small, poorly fitted or top-dose-only effect; inactive = no such curve, though single readings can be large or run the other way.
Assay: qHTS Assay for NPC1 Promoter Activators: Hit Validation Using Renila Luciferase Read-Out for NPC1; as to activity change, positive = activation: % of control where 0% means no effect
Details: Huh7 NPC1 promoter-luciferase reporter, luminescence, 24 h; series mostly up to 76.9 µM; activity change, positive = activation: at the top concentration
Description: Niemann Pick Type C (NPC) is a rare neurodegenerative lipidosis that is characterized by lipid storage in the endosomal/lysosomal system. Treatment modalities for this devastating disease are currently non-existent due to the severe obstacles associated with accessing the central nervous system with proteins or genes. The majority of mutations causing NPC disease are missense mutations that are distributed throughout the length of the NPC1 protein, with the most prevalent being the I1061T allele. Although NPC1 mutant proteins may be functional, they are typically trapped in the ER due to misfolding. […] We have developed and optimized a cell based renilla luciferase reporter assay in 1536 well format for the identification of up-regulators of the mutant Rab9 promoter. This assay presents data on the validation of hits from the primary screen, which used a firefly luciferase read-out. NIH Chemical Genomics Center [NCGC] NIH Molecular Libraries Probe Production centers Network [MLPCN] MLPCN Grant: MH089375 Assay Submitter (PI): Yiannis A. Ioannou
Huh7 cells stably expressing NPC promoter-luciferase will be seeded at 1,500 cells/well in 5 uL in 1,536-well white opaque plates with 23 nL/well of compound in DMSO solution. The assay plates will be incubated at 37 deg C for 24 hours, after which 3 uL/well BriteLite plus luciferase detection reagent mixture (Perkin Elmer) will be added. Luminescence signal will be measured in a ViewLux plate reader (Perkin Elmer) after a 10 minute incubation at the room temperature.
With COc1cccc(CNC(=O)CN(c2cc(C)cc(C)c2)S(=O)(=O)c2c(C)noc2C)c1 the “activity change, positive = activation” value was 7.09%.
In the case of Cc1ccc(NC(=O)NC(=O)c2ccccc2)cc1F, the “activity change, positive = activation” value is reported as -4.34%.
With Cc1ccc(NC(=O)c2c(O)c3ccccc3n(C)c2=O)nc1 the “activity change, positive = activation” value was -7.75%.
With O=C(NCCSCc1c(F)cccc1Cl)c1ccc(CN2CCOCC2)cc1 the “activity change, positive = activation” value was -51.3%.
In the case of CCOCC(=O)Nc1c(C(=O)Nc2ccc3c(c2)OCCO3)oc2ccccc12, the “activity change, positive = activation” value is reported as -45.9%.
In the case of CCN(CC)S(=O)(=O)c1ccc(NCc2ccccn2)nc1, the “activity change, positive = activation” value is reported as -15.6%.
In the case of O=C(c1cc2cc([N+](=O)[O-])ccc2oc1=O)n1cccn1, the “activity change, positive = activation” value is reported as 16.8%.
For COc1ccccc1N(C(=O)c1snc(C(N)=O)c1N)C(C(=O)NC1CCCCC1)c1cccc(OC)c1OC (stereo not given), the Potency was 11.6 µM (active).
For COC(=O)c1ccccc1S(=O)(=O)NNC(=O)Nc1ccccc1, the “activity change, positive = activation” value was -8.36%.
In the case of Cc1ccc(C(=O)c2cn[nH]c2-c2ccccc2O)cc1, the “activity change, positive = activation” value is reported as -17.1%.
With COc1ccccc1C(=O)Nc1nnc(SCC(=O)NC2CCCC2)s1 the “activity change, positive = activation” value was 18.1%.
For CC1CCCN(S(=O)(=O)c2ccc(C(=O)Nc3nnc(-c4ccncc4)o3)cc2)C1 (stereo not given), the “activity change, positive = activation” value was -61.4%.
For CC(C)C(NC(=O)c1ccc([N+](=O)[O-])cc1Cl)C(=O)N1CCCC1 (stereo not given), the “activity change, positive = activation” value was -2.08%.
For NC(=O)C(=O)NN=C1C2CC3CC(C2)CC1C3, the “activity change, positive = activation” value was -9.92%.
With Cc1noc(/C=C/N(C)C)c1S(=O)(=O)N1CCCC(C(=O)N2CCCCC2)C1 (stereo not given) the “activity change, positive = activation” value was 10.9%.
For COc1ccc(-c2noc(N3CCCC(C(=O)Nc4ccccc4F)C3)n2)cc1 (stereo not given), the “activity change, positive = activation” value was 4.18%.
In the case of CNC(=O)Cn1nc(C)c2ccccc2c1=O, the “activity change, positive = activation” value is reported as -12.4%.
In the case of Cc1ccc(C#N)c(SCC(=O)Nc2nccs2)n1, the “activity change, positive = activation” value is reported as -7.61%.
With CC(Sc1ncnc2c1cnn2-c1ccccc1)C(=O)Nc1ccc(N2CCOCC2)cc1 (stereo not given) the “activity change, positive = activation” value was -18%.
With O=C(COC(=O)c1ccc(-c2nnc(-c3ccccc3)o2)cc1)c1ccccc1 the “activity change, positive = activation” value was -10.3%.
With Cc1[nH]n(-c2cccc3ccccc23)c(=O)c1/C=N/c1sc2c(c1C#N)CCC2 the “activity change, positive = activation” value was -5.9%.
In the case of O=C(O)CSc1nnc(-c2ccncc2)n1CCc1ccccc1, the “activity change, positive = activation” value is reported as 5.75%.
With COC(=O)c1ccc(NC(=O)c2ccc3nc(C)sc3c2)cc1 the “activity change, positive = activation” value was -9.33%.
In the case of COc1ccc(NC(=O)CN(C)C(=O)c2ccc(=O)[nH]c2)cc1, the “activity change, positive = activation” value is reported as -7.94%.
With COC(=O)CSc1nc2cc3c(cc2cc1C#N)OCO3 the “activity change, positive = activation” value was -11.1%.
In the case of CCOC(=O)c1ccc(-c2nnc(-c3ccc(Cl)cc3Cl)o2)cc1, the “activity change, positive = activation” value is reported as -0.889%.
For O=C(CCS(=O)(=O)c1ccccc1)Nc1ccc(-c2nc3ccccc3s2)cc1, the “activity change, positive = activation” value was 1.69%.
For Cc1nnc2n(c1=O)N=C(c1ccc(Cl)cc1)CS2, the “activity change, positive = activation” value was 11.5%.
With FC(F)(F)c1ccc(Nc2nnnc3ccccc23)cc1 the “activity change, positive = activation” value was -69%.
With COc1ccc(-c2cc(C(=O)Nc3ccccc3F)on2)cc1 the “activity change, positive = activation” value was -15.9%.
With CCCOP(=O)(c1ccc(N(C)C)cc1)C(O)c1cccnc1 (stereo not given) the “activity change, positive = activation” value was 5.33%.
In the case of Cc1ccccc1NC(=O)Cc1nc(COC(=O)CC(C)c2ccccc2)cs1 (stereo not given), the “activity change, positive = activation” value is reported as -2.66%.
With CC1CN(C(=O)c2ccncc2)CC(C)O1 (stereo not given) the “activity change, positive = activation” value was -24.2%.
For O=C(C1COc2ccccc2O1)N1CCN(S(=O)(=O)c2ccccc2)CC1 (stereo not given), the “activity change, positive = activation” value was -1.33%.
For CCCCn1c(Nc2ccc(OC)cc2)nc2ccccc21, the “activity change, positive = activation” value was -4.57%.
For COCC1CCN(C(=O)c2ccc3oc(Cc4ccccc4)nc3c2)C1 (stereo not given), the “activity change, positive = activation” value was -18.2%.
For Cc1ccc(C)c(Nc2cc(C)nc3ncnn23)c1, the “activity change, positive = activation” value was -15.2%.
With COc1ccc(/C=C\c2onc(C)c2S(=O)(=O)N2CCC(C(=O)NCCC(C)C)CC2)cc1 the “activity change, positive = activation” value was -44.7%.
For Cc1ccc(C(=O)c2cncc(Br)c2)cc1, the “activity change, positive = activation” value was -4.32%.
In the case of Cc1ccc(N=Cc2sc(O)c3ccccc23)c(C)c1, the “activity change, positive = activation” value is reported as -14.6%.

From PubChem BioAssay AID720526 (National Center for Advancing Translational Sciences (NCATS), 2013)
Potency is read from the fitted curve at half-maximal effect.
